Compound activity from PubChem BioAssay.
Hits are enriched below; roughly 0.86% of the tested compounds scored in any of these assays.
Tb PGK inh = T. brucei PGK inhibition; P07378; PGK/GAPDH coupled, Kinase-Glo luminescence, 60 min; Potency, µM (top dose mostly 57.5 µM), without a hit: top-dose activity change, negative = inhibition, actives largely listed as inhibitors; 380,000 compounds, 0.043% hits; AID 602233; also: % is scaled to controls: 0 for no effect and ±100 for the full control effect; nearly all actives have a fitted effect of over 60% in size
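Recombinant glycosomal PGK reaction used 1,3-bisphosphoglycerate generated in-well by GAPDH (100nM final) in 100mM TEA pH 7.6, 5mM MgCl2, 0.01% Tween-20. After 60 minutes at room temperature, ATP was read by Kinase-Glo Plus luminescence end-point.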
GLS inhibitor = inhibitors of human glutaminase (GLS) | GLS enzymatic activity, qHTS titration | Potency, µM (series often up to 45.5 µM), without a hit: top-dose activity change, negative = inhibition, actives largely listed as inhibitors | 410,000 compounds, 0.21% hits; also: % is scaled to controls: 0 for no effect and ±100 for the full control effect
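Assay buffer: 45 mM KH2PO4 pH 8.2, 0.02% Tween-20. hKGA acts on L-glutamine (1 mM solution added); product glutamate is reported by an oxidase/peroxidase Amplex Red coupling, with fluorescence taken at baseline and 30 min.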
BLM inh-1 = blocks DNA unwinding by human BLM helicase; P54132; 350,000 compounds, 0.2% hits; recombinant BLM DNA unwinding, fluorescence dequenching; Potency, µM (highest dose often 56.1 µM), without a hit: top-dose activity change, negative = inhibition, hits mostly inhibitors;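 also: plate controls were vehicle for no effect and no enzyme for full effect; nearly all actives have a fitted effect of over 35% in size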
APEX1 inh = APE1 (human) endonuclease inhibition. P27695. recombinant APE1, TAMRA/BHQ-2 abasic DNA cleavage fluorescence. Potency, µM (series often up to 65.8 µM), inactives show at the top dose activity change, negative = inhibition, hits mostly inhibitors. 350,000 compounds, 0.35% hits. AID 2517;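 also: plate controls were vehicle for no effect and reference inhibitor for full effect; nearly all actives have a fitted effect of over 55% in size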
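APE1 at 0.75 nM final was preincubated with compound 15 min at room temperature, then 50 nM double-stranded THF abasic-site substrate (5'-TAMRA/3'-BHQ-2) was added. Fluorescence (ex 525/em 598 nm) was read kinetically; third-minus-first read gave activity.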
RECQ1 inh-1 = RECQ1 (human) helicase inhibition | P46063 | 240,000 compounds, 0.54% hits | Potency, µM (top dose mostly 57.3 µM), for the others: at the top dose activity, negative = inhibition, hits mostly inhibitors | RECQ1 DNA unwinding, red fluorescence kinetic read;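 also: plate controls were vehicle for no effect and no enzyme for full effect; nearly all actives have a fitted effect of over 30% in size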
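RECQ1T1 50 nM; forked duplex (20 bp + 30-nt ss tails) 200 nM, ATP 2 mM final; pH 8.0, 2 mM MgCl2, 2.5 ug/ml poly(dI-dC); 15 min compound preincubation; discontinuous kinetic read over 2 h at RT.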
FEN1 inh-1 = inhibitors of human flap endonuclease 1. Recombinant FEN1 flap cleavage, fluorescence, 15 min. AID 588795. 390,000 compounds, 0.35% hits. Potency, µM (top dose mostly 114 µM), for the others: top-dose activity change, negative = inhibition, hits mostly inhibitors; also: % is scaled to controls: 0 for no effect and ±100 for the full control effect; nearly all actives have a fitted effect of over 65% in size
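In this screen, 50 nM flap DNA substrate was added to 10 nM FEN1 pretreated with compound for 15 min at room temperature; cleavage was followed with reads at 0 and 15 min, and Hill fitting gave concentration–response parameters.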
BLM inh-2 = confirmation of inhibitors of human Bloom syndrome helicase BLM. shares compounds with BLM inh-1. BLM DNA unwinding, fluorescence quenching, biochemical. Potency, µM, for inactives: max response, negative = inhibition, actives largely listed as inhibitors. 220 compounds, 40% hits. AID 2585;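 also: strand separation dequenches TAMRA so unwinding raises red fluorescence; series mostly up to about 69 µM; % is scaled to controls: 0 for no effect and ±100 for the full control effect; nearly all actives have a fitted effect of over 45% in size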
RECQ1 inh conf = confirmation of human RECQ1 helicase inhibitors. RECQ1 helicase DNA unwinding, fluorescence. AID 2708. 610 compounds, 28% hits. Potency, µM (highest dose often 229 µM), without a hit: top-dose activity change, negative = inhibition, usual class: inhibitors. shares compounds with RECQ1 inh-1; also: % is scaled to controls: 0 for no effect and ±100 for the full control effect; nearly all actives have a fitted effect of over 45% in size
ADP FP counter = displaces ADP in a fluorescence polarization counter-screen for RECQ1 hits; ADP fluorescence polarization displacement counterscreen; 530 compounds, 27% hits; shares compounds with RECQ1 inh-1; AID 2711; Potency, µM (doses to about 228 µM), without a hit: at the highest dose activity change, negative = inhibition, actives largely listed as inhibitors; also: % is scaled to controls: 0 for no effect and ±100 for the full control effect; nearly all actives have a fitted effect of over 45% in size
RECQ1 inh-2 = blocks human RECQ1 DNA unwinding. 1,100 compounds, 15% hits. Potency, µM (titrated, usually from 119 µM), for the others: top-dose activity, negative = inhibition, hits mostly inhibitors. shares compounds with RECQ1 inh-1. AID 504841. recombinant RECQ1 DNA unwinding, red fluorescence; also: % is scaled to controls: 0 for no effect and ±100 for the full control effect; nearly all actives have a fitted effect of over 50% in size
FEN1 inh-2 = FEN1 inhibition, cherry-pick retest; AID 720498; 880 compounds, 79% hits; Potency, µM, usual class: inhibitors; FEN1 flap cleavage, TAMRA/BHQ2 fluorogenic DNA substrate; shares compounds with FEN1 inh-1; also: nearly all actives have a fitted effect of over 60% in size
Numbers without * were called inactive; i = inactive; ? = inconclusive; · = no result shown; [ ] = another dose, or the depositor's remark. Calls follow the shape of the dose curve; as a rule, active = well fitted curve in the direction sought with a large enough effect; inconclusive = small, poorly fitted or top-dose-only effect, or another doubt; inactive = no such curve, though single readings can be large; an effect the other way counts as inactive or inconclusive. Potency is read from the fitted curve at half-maximal effect.

SMILES	Tb PGK inh	GLS inhibitor	BLM inh-1	APEX1 inh	RECQ1 inh-1	FEN1 inh-1	BLM inh-2	FEN1 inh-2	others
CCC(C)n1c(NC(=O)c2ccccc2)c(C#N)c2nc3ccccc3nc21 (stereo unspecified)	-7%	4%	10µM*	-4%	-13%	?	?	·
COC1=C(OC)C(=O)C(CC=C(C)CCC=C(C)CCC=C(C)CCC=C(C)CCC=C(C)CCC=C(C)CCC=C(C)CCC=C(C)CCC=C(C)CCC=C(C)C)=C(C)C1=O	·	-2%	·	·	·	·	·	·
Cc1ccc(-c2nnc(Nc3ccc(O)cc3)c3ccccc23)cc1S(=O)(=O)NC(C)(C)CO	-3%	35%	-7%	·	·	-18%	·	·
CC(C)OC(=O)CSc1nc(-c2ccc(F)cc2)nc2ccc(F)cc12	-10%	13%	-1%	5%	-5%	2%	·	·
c1ccc(-c2nc(SCC3CCCCO3)n[nH]2)cc1 (stereo unspecified)	·	·	·	·	·	-8%	·	·
Cc1ccc(-c2nn(-c3cccc(F)c3)cc2CN2CCN(c3ccccn3)CC2)o1	-7%	-2%	-20%	15%	?	?	·	·	RECQ1 inh-2=?
CCCCNC(=O)[C@@H]1CC=C[C@@H]2CCN(CCCC)C(=O)[C@@H]21	·	·	·	·	·	-4%	·	·
CN1CCC(NC(=O)c2cnn3c2NC(=C2CC2)C=C3C(F)F)CC1	·	·	·	14%	·	·	·	·
O=C(O)c1cccc(-n2cccc2/C=C2/NC(=O)N(c3ccc(Cl)cc3)C2=O)c1	3.2µM*	-4%	3.5µM*	2µM*	32µM*	20µM*	14µM*	21*	RECQ1 inh conf=?
CN1CCN(c2ccc(Nc3c4ccccc4nc4ccccc34)cc2)CC1	·	·	20µM*	22µM*	13µM*	·	32µM*	19*	RECQ1 inh conf=11µM*;ADP FP counter=35µM*
c1cc(-c2noc(CCC3CCCC3)n2)ccn1	-7%	-8%	0%	-4%	?	3%	·	·	RECQ1 inh-2=-15%
O=C(CSc1nc2ccccc2n1CCc1ccccc1)c1ccc(O)c(O)c1	7.9µM*	102%	11µM*	0.89µM*	7.1µM*	56µM*	19µM*	67*	RECQ1 inh conf=45µM*;RECQ1 inh-2=?
O=C(O)COc1ccc(/C=N/NC(=O)c2ccc(-c3csc(Nc4ccc(Cl)cc4)n3)cc2)cc1	?	?	3.5µM*	3.5µM*	11µM*	?	8.1µM*	30*	RECQ1 inh conf=7.1µM*;ADP FP counter=?
CN(c1ccccc1)c1ccc(/C=C(\CCC(=O)O)c2nc3ccccc3s2)cc1[N+](=O)[O-]	?	-5%	22µM*	?	?	?	36µM*	67*	RECQ1 inh-2=13µM*
Nc1ccc2nc(-c3cc(Cl)c(N)c(Cl)c3)[nH]c2c1	-6%	19%	14µM*	7%	2%	50µM*	?	?
C=C(c1ccc(C(=O)O)cc1)c1cc2c(cc1C)C(C)(C)CCC2(C)C	·	20%	?	·	·	·	68µM*	·	RECQ1 inh conf=?
Cc1cc(O)c2c(c1O)C(=O)c1c(O)cc(C)c(O)c1C2=O	·	·	-1%	?	8%	·	·	·
